Inconclusive results are not listed. Calls of active or inactive are those of the source. The calls were made as follows, unless noted: active = hit-call score of the fitted dose curve at least 0.9, where 1 is the maximum; inactive = score below 0.9.
Experiments:
[1] = molecular target: Bile acid receptor (Homo sapiens) (UniProt Q96RI1); experiment: ATG_FXR_TRANS: Attagene TRANS-FACTORIAL HepG2 Assay for Farnesoid X Receptor (FXR) (AID 2282979; active = hit-call score of the fitted dose curve at least 0.9, where 1 is the maximum;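 also: hits raise reporter mRNA above DMSO so AC50 marks FXR activation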); conditions: HepG2 Attagene TRANS FXR-GAL4 reporter transcription
Chain of Bile acid receptor (Homo sapiens) (Q96RI1 whole entry, looked up, the tested form may be a part): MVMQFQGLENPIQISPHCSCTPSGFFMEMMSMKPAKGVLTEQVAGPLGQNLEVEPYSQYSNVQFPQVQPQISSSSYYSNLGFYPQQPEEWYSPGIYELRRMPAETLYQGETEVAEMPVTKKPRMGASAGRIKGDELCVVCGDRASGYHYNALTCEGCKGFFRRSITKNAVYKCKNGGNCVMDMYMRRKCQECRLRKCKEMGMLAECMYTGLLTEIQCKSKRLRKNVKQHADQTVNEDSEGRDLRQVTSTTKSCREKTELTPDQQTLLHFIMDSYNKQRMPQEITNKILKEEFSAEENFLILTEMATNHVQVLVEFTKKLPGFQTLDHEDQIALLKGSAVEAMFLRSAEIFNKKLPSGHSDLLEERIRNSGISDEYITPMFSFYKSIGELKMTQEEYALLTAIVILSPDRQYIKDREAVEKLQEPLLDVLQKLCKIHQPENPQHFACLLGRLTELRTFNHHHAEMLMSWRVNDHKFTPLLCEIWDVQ
Summary of the method: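 Transient transfection of HepG2 with multiplexed GAL4-UAS reporter units; exogenous FXR-GAL4 chimera. Dose 24 h → TriZol RNA → oligo(dT) RT → PCR, 6-FAM primer extension, HpaI cut → CE. Gain vs DMSO.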

[2] = molecular target: Oxysterols receptor LXR-alpha (Homo sapiens) (UniProt Q13133); experiment: ATG_LXRa_TRANS: Attagene TRANS-FACTORIAL HepG2 Assay for human Liver X Receptor alpha (LXRa) (AID 2282980; active = hit-call score of the fitted dose curve at least 0.9, where 1 is the maximum); conditions: HepG2 Attagene TRANS reporter, LXRa transactivation
Chain of Oxysterols receptor LXR-alpha (Homo sapiens) (Q13133 whole entry, looked up, the tested form may be a part): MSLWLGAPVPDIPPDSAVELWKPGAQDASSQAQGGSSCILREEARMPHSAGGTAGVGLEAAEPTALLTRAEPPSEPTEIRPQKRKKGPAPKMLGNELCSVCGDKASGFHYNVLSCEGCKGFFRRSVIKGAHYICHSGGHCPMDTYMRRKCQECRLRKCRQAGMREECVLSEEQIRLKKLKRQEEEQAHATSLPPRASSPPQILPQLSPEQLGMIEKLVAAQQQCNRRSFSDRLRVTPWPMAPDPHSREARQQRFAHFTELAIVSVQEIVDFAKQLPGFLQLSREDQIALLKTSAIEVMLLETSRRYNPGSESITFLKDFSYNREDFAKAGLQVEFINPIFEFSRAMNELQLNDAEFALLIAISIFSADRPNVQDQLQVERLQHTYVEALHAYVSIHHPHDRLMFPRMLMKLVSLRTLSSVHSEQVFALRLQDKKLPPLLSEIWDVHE
Summary of the method: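 Transfect HepG2 with GAL4-UAS multiplex reporter constructs (TRANS format, chimeric receptor-GAL4); treat 24 h; extract RNA, reverse-transcribe, PCR-amplify, FAM-label, HpaI-digest; resolve fragments by capillary electrophoresis. Upward response vs DMSO.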

[3] = molecular target: Hepatocyte nuclear factor 4-alpha (Homo sapiens) (UniProt P41235); experiment: ATG_HNF4a_TRANS: Attagene TRANS-FACTORIAL HepG2 Assay for human Hepatocyte Nuclear Factor 4 alpha (HNF4a) (AID 2282982; active = hit-call score of the fitted dose curve at least 0.9, where 1 is the maximum); conditions: HepG2 HNF4a transactivation reporter, mRNA readout
Chain of Hepatocyte nuclear factor 4-alpha (Homo sapiens) (P41235 whole entry, looked up, the tested form may be a part): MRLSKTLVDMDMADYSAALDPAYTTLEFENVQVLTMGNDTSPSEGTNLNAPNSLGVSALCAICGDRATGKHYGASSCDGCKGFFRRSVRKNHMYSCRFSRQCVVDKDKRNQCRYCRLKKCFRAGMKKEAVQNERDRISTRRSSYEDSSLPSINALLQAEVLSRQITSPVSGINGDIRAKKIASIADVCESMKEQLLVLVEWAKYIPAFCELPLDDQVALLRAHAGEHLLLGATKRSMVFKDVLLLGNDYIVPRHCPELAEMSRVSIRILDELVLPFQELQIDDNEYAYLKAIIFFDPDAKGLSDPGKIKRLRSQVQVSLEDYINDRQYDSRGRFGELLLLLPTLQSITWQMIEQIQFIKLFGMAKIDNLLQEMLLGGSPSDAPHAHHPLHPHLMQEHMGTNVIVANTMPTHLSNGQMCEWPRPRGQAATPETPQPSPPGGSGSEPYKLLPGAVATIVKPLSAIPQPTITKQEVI
Summary of the method: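 Readout is fluorescent reporter-transcript fragments resolved by capillary electrophoresis after RT-PCR from HepG2 cells dosed for 24 h. Cells carried transfected GAL4-UAS reporter constructs measuring exogenous NR-GAL4 chimera activity; DMSO served as baseline.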

[4] = ATG_M_06_TRANS: Attagene TRANS-FACTORIAL HepG2 Assay for M06 Transcription Factor (Internal Marker) (AID 2282983; active = hit-call score of the fitted dose curve at least 0.9, where 1 is the maximum;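 also: reporter transcript level by RT-PCR then capillary electrophoresis fluorescence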); conditions: HepG2 Attagene TRANS M06 internal marker reporter
Summary of the method: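 Transfect HepG2 with MRTUs → dose compounds 24 h → isolate RNA, oligo(dT) RT → PCR with reporter primers → 6-FAM primer extension → HpaI digest → CE fragment analysis. Positive direction vs DMSO.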

[5] = molecular target: Nuclear receptor subfamily 4 group A member 2 (Homo sapiens) (UniProt P43354); experiment: ATG_NURR1_TRANS: Attagene TRANS-FACTORIAL HepG2 Assay for human Nuclear Receptor Related Protein 1 (NURR1) (AID 2282985; active = hit-call score of the fitted dose curve at least 0.9, where 1 is the maximum); conditions: HepG2 Attagene TRANS reporter, mRNA readout
Chain of Nuclear receptor subfamily 4 group A member 2 (Homo sapiens) (P43354 whole entry, looked up, the tested form may be a part): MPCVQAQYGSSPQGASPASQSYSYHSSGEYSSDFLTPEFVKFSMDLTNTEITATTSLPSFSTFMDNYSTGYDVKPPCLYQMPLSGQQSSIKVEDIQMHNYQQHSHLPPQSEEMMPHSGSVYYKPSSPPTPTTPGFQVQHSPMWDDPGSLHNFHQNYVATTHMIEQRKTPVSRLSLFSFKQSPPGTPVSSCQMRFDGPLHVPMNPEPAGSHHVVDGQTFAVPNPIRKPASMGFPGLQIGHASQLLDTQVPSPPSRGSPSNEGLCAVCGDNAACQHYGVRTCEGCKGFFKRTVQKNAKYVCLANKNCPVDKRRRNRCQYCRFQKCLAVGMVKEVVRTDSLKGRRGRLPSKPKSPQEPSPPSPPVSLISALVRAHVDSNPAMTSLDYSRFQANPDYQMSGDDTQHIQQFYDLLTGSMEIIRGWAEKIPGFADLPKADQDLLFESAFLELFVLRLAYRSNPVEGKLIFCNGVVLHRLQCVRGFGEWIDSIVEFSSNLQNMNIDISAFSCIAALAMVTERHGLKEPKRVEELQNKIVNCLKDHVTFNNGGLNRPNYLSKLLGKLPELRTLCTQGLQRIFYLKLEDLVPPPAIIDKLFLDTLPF
Summary of the method: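 Transient transfection of HepG2, human liver cells, with multiple GAL4-UAS reporter transcription units. Cells dosed 24 h, RNA isolated, reverse-transcribed, PCR-amplified, FAM-labelled, HpaI-digested, sized by capillary electrophoresis. DMSO served as negative control.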

[6] = molecular target: Transcriptional activator Myb (Homo sapiens) (UniProt P10242); experiment: ATG_Myb_CIS: Attagene CIS-FACTORIAL HepG2 Assay for human Myeloblastosis (Myb) Proto-Oncogene Transcription Factor (AID 2282986); conditions: HepG2 Attagene CIS-FACTORIAL Myb reporter transcription; actives raise or lower the signal
Chain of Transcriptional activator Myb (Homo sapiens) (P10242 whole entry, looked up): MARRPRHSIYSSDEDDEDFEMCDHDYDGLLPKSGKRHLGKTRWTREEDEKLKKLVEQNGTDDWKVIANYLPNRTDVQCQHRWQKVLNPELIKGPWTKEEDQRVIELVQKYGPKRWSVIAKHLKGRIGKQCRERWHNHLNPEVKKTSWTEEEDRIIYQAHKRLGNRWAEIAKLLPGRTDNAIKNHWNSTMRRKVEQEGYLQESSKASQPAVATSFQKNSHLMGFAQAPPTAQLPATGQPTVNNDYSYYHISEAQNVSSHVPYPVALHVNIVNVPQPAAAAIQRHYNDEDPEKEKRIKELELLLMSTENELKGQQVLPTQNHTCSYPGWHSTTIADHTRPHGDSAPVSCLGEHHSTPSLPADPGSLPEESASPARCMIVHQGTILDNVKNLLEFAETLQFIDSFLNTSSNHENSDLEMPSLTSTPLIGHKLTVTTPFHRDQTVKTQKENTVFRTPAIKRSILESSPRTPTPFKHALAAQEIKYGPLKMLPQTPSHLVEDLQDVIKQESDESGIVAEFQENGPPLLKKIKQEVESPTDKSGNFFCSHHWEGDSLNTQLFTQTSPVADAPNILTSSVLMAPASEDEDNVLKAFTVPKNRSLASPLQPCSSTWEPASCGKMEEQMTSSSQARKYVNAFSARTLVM
Summary of the method: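 Fluorescence signals from capillary electrophoresis of RT-PCR-amplified reporter cDNA give the read-out. Cells: HepG2 transfected with multiple cis-regulated reporter units. Exposure lasts 24 hours; DMSO defines baseline for gain or loss of signal.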

[7] = molecular target: Nuclear respiratory factor 1 (Homo sapiens) (UniProt Q16656); experiment: ATG_NRF1_CIS: Attagene CIS-FACTORIAL HepG2 Assay for human Nuclear Respiratory Factor 1 (NRF1) Orphan Gene (AID 2282987); conditions: HepG2 NRF1 cis-element reporter, Attagene multiplex; actives raise or lower the signal
Chain of Nuclear respiratory factor 1 (Homo sapiens) (Q16656 whole entry, looked up): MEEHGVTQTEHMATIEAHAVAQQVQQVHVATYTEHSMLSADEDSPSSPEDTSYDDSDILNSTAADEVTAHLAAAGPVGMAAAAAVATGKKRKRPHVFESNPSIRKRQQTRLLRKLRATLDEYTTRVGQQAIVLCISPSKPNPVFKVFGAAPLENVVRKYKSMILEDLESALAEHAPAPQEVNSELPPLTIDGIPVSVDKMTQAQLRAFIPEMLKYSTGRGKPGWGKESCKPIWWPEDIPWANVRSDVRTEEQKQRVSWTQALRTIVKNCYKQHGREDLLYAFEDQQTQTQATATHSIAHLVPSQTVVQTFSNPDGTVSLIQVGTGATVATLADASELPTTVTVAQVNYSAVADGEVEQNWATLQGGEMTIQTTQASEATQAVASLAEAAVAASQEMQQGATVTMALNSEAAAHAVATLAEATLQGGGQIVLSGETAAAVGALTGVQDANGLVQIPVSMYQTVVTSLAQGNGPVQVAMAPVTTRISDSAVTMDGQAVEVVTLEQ
Summary of the method: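 Transcriptional reporter readout, one component of a 52-endpoint multiplexed HepG2 panel. Exposure 24 h; mRNA detected via RT-PCR and fluorescent capillary electrophoresis; fitting in both directions against DMSO.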

[8] = ATG_NFI_CIS: Attagene CIS-FACTORIAL HepG2 Assay for human Nuclear Factor I (NFI) (AID 2282989); conditions: HepG2 cis-regulatory reporter, NFI response element transcription; actives raise or lower the signal
Summary of the method: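 Reporter transcription driven by endogenous transcription factors in HepG2 cells; 24 h treatment. Quantitation by labelled RT-PCR fragments on capillary electrophoresis, gain- or loss-of-signal relative to DMSO.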

[9] = molecular target: Myc proto-oncogene protein (Homo sapiens) (UniProt P01106); experiment: ATG_Myc_CIS: Attagene CIS-FACTORIAL HepG2 Assay for human Myelocytomatosis (Myc) Proto-Oncogene Transcription Factor (AID 2282990); conditions: HepG2, Attagene cis-reporter transcription factor activity; actives raise or lower the signal
Chain of Myc proto-oncogene protein (Homo sapiens) (P01106 whole entry, looked up, the tested form may be a part): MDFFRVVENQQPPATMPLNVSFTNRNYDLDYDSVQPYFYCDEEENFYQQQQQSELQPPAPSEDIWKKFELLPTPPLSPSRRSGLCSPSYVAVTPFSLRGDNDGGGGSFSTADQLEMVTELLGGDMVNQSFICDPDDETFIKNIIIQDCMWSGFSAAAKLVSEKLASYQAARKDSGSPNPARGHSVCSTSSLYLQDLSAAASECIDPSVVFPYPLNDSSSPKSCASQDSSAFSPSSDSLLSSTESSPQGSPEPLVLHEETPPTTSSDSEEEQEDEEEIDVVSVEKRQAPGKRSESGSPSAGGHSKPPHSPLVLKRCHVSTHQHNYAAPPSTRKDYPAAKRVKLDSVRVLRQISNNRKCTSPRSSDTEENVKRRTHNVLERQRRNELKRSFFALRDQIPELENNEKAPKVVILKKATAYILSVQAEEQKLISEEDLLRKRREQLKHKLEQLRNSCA
Summary of the method: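 After 24 h chemical treatment of HepG2 cells carrying multiplexed cis-regulated reporter constructs, reporter transcripts quantified by RT-PCR and capillary electrophoresis of fluorescent fragments. Gain or loss fitted against DMSO baseline.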

[10] = ATG_NRF2_ARE_CIS: Attagene CIS-FACTORIAL HepG2 Assay for human Nuclear Factor Erythroid 2 Related Factor 2 (NFR2) response to Antioxidant Response Elements (ARE) (AID 2282992); conditions: HepG2 Attagene ARE/NRF2 reporter, transcription factor activity; actives raise or lower the signal;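 as to AC50: reporter mRNA level measured by RT-PCR and capillary electrophoresis fluorescence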
Summary of the method: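 Transient MRTU transfection of HepG2; 24 h compound exposure; TriZol RNA, RT with oligo(dT), PCR, 6-FAM primer extension, HpaI cut, CE. Bidirectional fit vs DMSO.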

[11] = ATG_Oct_MLP_CIS: Attagene CIS-FACTORIAL HepG2 Assay for human Octamer-Binding Transcription Factor (Oct) (AID 2282993); conditions: HepG2 Attagene cis-factorial Oct reporter, mRNA; actives raise or lower the signal
Summary of the method: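 Transfected HepG2 cells, 24 h treatment. Reporter mRNA quantified by RT-PCR–capillary electrophoresis; bidirectional fitting against DMSO.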

[12] = BSK_3C_TissueFactor: BioMAP Diversity Plus: 3C Assay for Tissue Factor Biomarker Activity (AID 2282997); conditions: BioMAP 3C HUVEC, tissue factor biomarker readout; actives raise or lower the signal
Summary of the method: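 ELISA read-out of Tissue Factor levels on human umbilical vein endothelium collected 24 h after chemical dosing. Gain or loss of signal was fitted relative to DMSO.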

[13] = BSK_3C_uPAR: BioMAP Diversity Plus: 3C Assay for Urokinase-type plasminogen activator receptor (uPAR) Biomarker Activity (AID 2282998); conditions: BioMAP 3C HUVEC, uPAR biomarker ELISA; actives raise or lower the signal
Summary of the method: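 Readout: ELISA for surface uPAR. System: human umbilical vein endothelial primary cells, 24 h after chemical exposure. Analysis: bidirectional fit, DMSO baseline.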

[14] = BSK_3C_VCAM1: BioMAP Diversity Plus: 3C Assay for Vascular cell adhesion molecule 1 (VCAM1) Biomarker Activity (AID 2282999); conditions: BioMAP 3C HUVEC, VCAM1 ELISA, cytokine-stimulated; actives raise or lower the signal
Summary of the method: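 Endothelial cells from human umbilical vein are treated with test chemical. At 24 h, VCAM-1 is measured by ELISA, and responses in either direction are fitted relative to DMSO.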

[15] = BSK_4H_Eotaxin3: BioMAP Diversity Plus: 4H Assay for Eotaxin 3 Biomarker Activity (AID 2283000); conditions: primary human endothelial cells (HUVEC); actives raise or lower the signal
Summary of the method: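 Chemicals were added to human umbilical vein endothelium cultures, and Eotaxin-3 was quantified by ELISA at 24 h. Values were derived by bidirectional fitting with DMSO serving as negative control and activity baseline.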

[16] = ATG_M_32_TRANS: Attagene TRANS-FACTORIAL HepG2 Assay for M32 Transcription Factor (Internal Marker) (AID 2282984; active = hit-call score of the fitted dose curve at least 0.9, where 1 is the maximum;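 also: transcript level of a background control reporter unit measured by RT-PCR and capillary electrophoresis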); conditions: HepG2 Attagene TRANS M32 internal marker reporter
Summary of the method: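 Measures reporter mRNA induction in human HepG2 liver cells after 24 h chemical treatment. Transcripts from transiently transfected GAL4-UAS reporter units are amplified, fluorescently labelled and sized by capillary electrophoresis; gain of signal relative to DMSO.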

[17] = molecular target: Cellular tumor antigen p53 (Homo sapiens) (UniProt P04637); experiment: ATG_p53_CIS: Attagene CIS-FACTORIAL HepG2 Assay for human p53 Transcription Factor (AID 2282994); conditions: HepG2 p53 cis-element reporter, Attagene mRNA; actives raise or lower the signal
Chain of Cellular tumor antigen p53 (Homo sapiens) (P04637 whole entry, looked up): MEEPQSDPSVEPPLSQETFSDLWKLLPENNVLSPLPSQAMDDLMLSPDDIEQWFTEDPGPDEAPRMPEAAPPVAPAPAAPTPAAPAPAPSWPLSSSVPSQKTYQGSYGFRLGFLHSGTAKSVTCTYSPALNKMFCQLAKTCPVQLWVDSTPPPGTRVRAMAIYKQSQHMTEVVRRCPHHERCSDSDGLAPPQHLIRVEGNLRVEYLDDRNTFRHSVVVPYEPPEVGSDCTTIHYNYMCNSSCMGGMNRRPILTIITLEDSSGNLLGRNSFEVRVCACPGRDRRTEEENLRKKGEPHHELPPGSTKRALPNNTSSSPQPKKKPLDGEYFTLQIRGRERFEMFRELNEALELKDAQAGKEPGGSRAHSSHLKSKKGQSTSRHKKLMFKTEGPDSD
Summary of the method: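 HepG2, transient MRTU transfection (cis promoter elements, endogenous TFs); 24 h dosing; RNA isolation, RT-PCR, 6-FAM primer extension, HpaI digest, CE fluorescence; bidirectional fit vs DMSO.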

[18] = ATG_NF_kB_CIS: Attagene CIS-FACTORIAL HepG2 Assay for human Nuclear Factor Kappa B (NF-kB) (AID 2282991); conditions: HepG2 Attagene cis-factorial NF-kB reporter mRNA; actives raise or lower the signal
Summary of the method: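 HepG2, transient multi-reporter transfection, cis promoter elements (endogenous TFs). 24 h exposure. Total RNA → RT → PCR → 6-FAM label → HpaI → CE. Gain/loss vs DMSO.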

Measured: AC50

CC(C)C(=O)Nc1ccc([N+](=O)[O-])c(C(F)(F)F)c1
active: [5] 43.5 µM | [10] 25.3 µM | [11] 26.1 µM
not listed: [16] | [17] | [18]
inactive: all other assays above

CCCCCCCCCCCCCCO
active: [6] 168 µM | [8] 179 µM | [9] 166 µM | [12] 36.6 µM | [13] 34.4 µM | [14] 32.8 µM | [15] 38.4 µM
inactive: [16] | [7] | [10] | [17]

Cc1nc(-c2ccccn2)ncc1C(=O)Nn1cc(C)c2cc(F)ccc21
active: [13] 20 µM
inactive: [7] | [9] | [10] | [12] | [14] | [15]

C=CN1CCCC1=O
not listed: [1] | [2] | [3] | [6] | [16] | [18]
inactive: all other assays above

NC(N)=O
not listed: [1] | [2] | [4] | [8] | [17] | [18]
inactive: all other assays above

Cn1cc[nH]c1=S
not listed: [1] | [2] | [3] | [6]
inactive: all other assays above

CCCCN1C(=O)[C@@H]([C@H](O)C2CCCCC2)NC(=O)C12CCN(Cc1ccc(Oc3ccc(C(=O)O)cc3)cc1)CC2
active: [18] 53.4 µM | [17] 93.5 µM | [13] 26.7 µM
not listed: [1] | [2] | [3] | [5] | [6] | [11]
inactive: all other assays above

CCCCCCCC/C=C\CCCCCCCC(=O)OC[C@@H](O)[C@H]1OC[C@H](O)[C@H]1O
not listed: [1] | [2] | [4]
inactive: all other assays above

CC(C)CC(C)O (stereo not drawn)
not listed: [1] | [2] | [4] | [5] | [16] | [17] | [18]
inactive: all other assays above

CCCCCCCCCC
not listed: [2] | [4] | [6] | [11] | [16] | [18]
inactive: all other assays above

OC[C@H]1O[C@@H]2O[C@H]3[C@H](O)[C@@H](O)[C@@H](O[C@H]4[C@H](O)[C@@H](O)[C@@H](O[C@H]5[C@H](O)[C@@H](O)[C@@H](O[C@H]6[C@H](O)[C@@H](O)[C@@H](O[C@H]7[C@H](O)[C@@H](O)[C@@H](O[C@H]1[C@H](O)[C@H]2O)O[C@@H]7CO)O[C@@H]6CO)O[C@@H]5CO)O[C@@H]4CO)O[C@@H]3CO
not listed: [1] | [2] | [3] | [8] | [16] | [17] | [18]
inactive: all other assays above

O=S1(=O)CCCO1
not listed: [1] | [2] | [5] | [8] | [18]
inactive: all other assays above

CC(=O)c1ccccc1
not listed: [1] | [2] | [4] | [5] | [6] | [11] | [16]
inactive: all other assays above

CCCCOC(=O)c1ccccc1
not listed: [1] | [2] | [3] | [6] | [11] | [16]
inactive: all other assays above
